Bioassay records (PubChem BioAssay)
CRFBP-R2 agonist – agonists of human CRF-binding protein/CRF-R2 receptor complex | 350,000 compounds, 0.46% hits | activation, % at 13.2 µM | HEK293 CRF-R2/CRF-BP, calcium dye fluorescence (FLIPR); percent of saturating CRF peptide response;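 active means activation of at least 50%, plus an integration ratio under a set limit after plate pattern correction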
V-ATPase pH – alters yeast V-ATPase proton transport; S. cerevisiae, pHLuorin cytosolic pH fluorescence; response, % at 10 µM; 350,000 compounds, 0.37% hits; in the data active means response mostly above about 7.3%, no sharp cut-off; inactive means mostly below about 5.4%; further: actives read high
NTR1 agonist – NTR1 (human) agonism; AID 493036; NTR1-U2OS beta-arrestin-GFP spot imaging, agonist mode; 330,000 compounds, 0.17% hits; activation, % at 20 µM; P30989;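 active means activation at or above 40% of the spot to cytoplasm intensity ratio, with at least 20 cells analyzed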
Target sequence (P30989 whole entry, looked up): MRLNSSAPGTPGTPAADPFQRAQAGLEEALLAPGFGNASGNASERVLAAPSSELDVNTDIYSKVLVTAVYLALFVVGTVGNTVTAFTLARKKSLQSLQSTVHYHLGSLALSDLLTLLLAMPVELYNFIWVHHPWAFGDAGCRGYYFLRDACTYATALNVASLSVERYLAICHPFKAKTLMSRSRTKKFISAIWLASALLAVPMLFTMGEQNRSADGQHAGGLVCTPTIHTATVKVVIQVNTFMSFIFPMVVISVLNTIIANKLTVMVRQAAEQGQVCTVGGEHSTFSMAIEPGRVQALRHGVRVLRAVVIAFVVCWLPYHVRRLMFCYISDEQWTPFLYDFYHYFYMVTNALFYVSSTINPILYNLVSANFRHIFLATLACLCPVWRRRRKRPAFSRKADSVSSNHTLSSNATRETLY
CRFR2-BP antag – antagonists of CRF-binding protein/CRF-R2 receptor complex. HEK293 CRF-R2/CRF-BP, CRF-induced calcium fluorescence. inhibition, % at 11.8 µM. 350,000 compounds, 0.59% hits. AID 588475;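 active means inhibition of the ligand-induced calcium signal above about 50% at the single tested concentration, limit read from the data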
Large screens that a line does not name were inactive. A selection: hits, their analogues and other compounds. The true share with any hit is near 1.5%.

COc1cc(Cn2nnc3ccccc32)cc(Br)c1O	none
CC12CCC(=O)N1C(C(=O)OCC(=O)Nc1ccc(C(F)(F)F)cc1)CS2 (stereo unspecified)	none
C/C(=N\OC(=O)c1ccc(OC(C)C)cc1)c1ccc(C)c(C)c1	CRFR2-BP antag 73
CC(=O)c1cccc(Nc2nc3ccccc3n3cnnc23)c1	CRFR2-BP antag 115.7
CC1=NOC(=O)/C1=C\c1ccc(-c2ccccc2Br)o1	CRFBP-R2 agonist 51 (no result: NTR1 agonist)
NC1=NC[C@@H](CC2CCCCC2)N1CCc1cc(C(F)(F)F)cc(C(F)(F)F)c1	CRFBP-R2 agonist 78
COc1cccc(-c2nnc(NC(=O)c3ccc4ncsc4c3)o2)c1	none
CCCCNC(=O)N1CCCN(c2ccc(C#N)cn2)CC1	none
Cn1c(=O)c(C#N)c(-c2ccc(F)cc2)c2cc(C(=O)c3cc(Cl)cc(Cl)c3O)cnc21	CRFR2-BP antag 53
CN1CC=C2C(C#N)=C(N)C(C#N)(C#N)C(CCc3ccccc3)C2C1 (stereo unspecified)	CRFBP-R2 agonist 59
Cc1ccc(NC(=O)CSc2nnc(-c3cc(C)[nH]n3)n2N)c(C)c1	none
COc1ccc(-n2c(O)c(/C=N/NS(=O)(=O)c3cc(C)ccc3C)c3ccccc3c2=O)cc1OC	CRFBP-R2 agonist 111.0
COc1cccc(C(=O)N2CCN(C(=O)COc3ccc4ccccc4c3)CC2)c1	none
O=C(NC(=S)NCCc1ccccn1)c1ccco1	CRFR2-BP antag 53.0
CCOC(=O)C1CCN(C(=O)CCn2c(=O)c3cccn3c3cccnc32)CC1	none
Cc1nc(CNS(=O)(=O)c2cccc(F)c2)cs1	none
COc1cc(C(=O)NC(=S)Nc2ccc3[nH]c(=O)[nH]c3c2)cc(OC)c1OC	none
C(=C\c1ccccn1)/c1cccnc1	none (no result: CRFBP-R2 agonist, CRFR2-BP antag)
CN(C)c1ccc(/C=C/c2ccncc2)cc1	CRFBP-R2 agonist 173 (no result: NTR1 agonist)
N#Cc1c(C(F)(F)F)cc(-c2ccccc2)nc1SCc1nc(N)nc(N2CCOCC2)n1	CRFBP-R2 agonist 69
CCN1/C(=C/C=C/c2oc3ccc(-c4ccccc4)cc3[n+]2CC)Oc2ccc(-c3ccccc3)cc21	CRFBP-R2 agonist 227.4, V-ATPase pH active
Cc1onc(-c2ccccc2Cl)c1-c1nc(-c2ccncc2)no1	V-ATPase pH 21
Cc1ccc(N(C)C(=O)CCS(=O)(=O)c2ccc3c(c2)oc(=O)n3C)cc1	none
Nc1ccn(CC(=O)NCCNc2ccc([N+](=O)[O-])cn2)c(=O)n1	none
CCCC(=NCC(=O)O)C1=C(O)C(C(=O)OC)C(C)(C)CC1=O (stereo unspecified)	CRFR2-BP antag 61
O=C(COC(=O)CSc1nnc(-c2ccc(Cl)cc2)o1)Nc1cc(Cl)ccc1Cl	none
CCN(CC)S(=O)(=O)c1ccc2c(c1)N(CC(=O)NCc1ccco1)C(=O)CO2	CRFR2-BP antag 82.7
O=C(O)CCCN1C(=O)/C(=C\c2ccc(-c3nc4ccccc4s3)o2)SC1=S	CRFBP-R2 agonist 109
COc1ccccc1CNS(=O)(=O)c1cc(C(=O)N(C)Cc2cccnc2)c(Cl)cc1Cl	none (no result: NTR1 agonist)
COc1c(C)cc(S(=O)(=O)NCc2ccco2)c(C)c1C	none
Cc1[nH]n(-c2ccccc2)c(=O)c1/C=N/N1C(=O)c2cccc3cccc(c23)C1=O	CRFBP-R2 agonist 61.9
CCc1nnc(NS(=O)(=O)c2ccc(NC(=S)NC(=O)/C=C/c3ccccc3)cc2)s1	CRFR2-BP antag 56
COc1ccc(F)cc1S(=O)(=O)NCc1cc(=O)n(C)c(=O)n1C	none
COCCn1c(SCC(=O)Nc2ncc(C)s2)nc2sc3c(c2c1=O)CCC3	none (no result: CRFBP-R2 agonist, V-ATPase pH, CRFR2-BP antag)
S=c1[nH]nc(-c2cccc(Cl)c2)n1/N=C/c1ccco1	none (no result: V-ATPase pH)
COC(=O)C1(c2ccccc2)NC(c2ccc(O)cc2)C2C(=O)N(c3ccc4c(c3)OCO4)C(=O)C21 (stereo unspecified)	none
O=[N+]([O-])c1ccc(-c2ccc(/C=N/Nc3nc(NCc4ccccc4)nc(N4CCOCC4)n3)o2)cc1	CRFBP-R2 agonist 56.5
O=C(c1cccnc1)N1CCN(Cc2cccc(F)c2)CC1	none
O=C(/C=C/c1ccc2ccccc2n1)N1CCN(c2ccccc2)CC1	CRFR2-BP antag 75
CCCc1cc(=O)oc2cc(OCC(=O)N(C)C)c(Cl)cc12	V-ATPase pH 26.0
CS(=O)(=O)c1ccc(C(=O)OCC(=O)NC23CC4CC(CC(C4)C2)C3)cc1[N+](=O)[O-]	NTR1 agonist 68
CC(Sc1n[nH]c(-c2cccs2)n1)C(=O)N1CCCC1 (stereo unspecified)	none
C/C(=N\NC(=O)c1ccc(Br)cc1)C1C(=O)c2ccccc2C1=O	CRFR2-BP antag 55
